Data as given in PubChem BioAssay (NCI).
“And” between values parts separate entries of the source, which are not always exact repeats. Equal values may be shown once. Compounds without any hit were thinned out: in the full panel of roughly 83,000, 20% have a hit.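 Single-concentration screen, 48 h exposure, 96-well plates. Endpoint: percent growth. Below 10 = active.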 The source made the active and inactive calls.

Each compound was assayed on HL-60(TB) leukemia (assay: NCI-60 one-dose screen, 48 h (100 = growth as untreated, 0 = no growth, -100 = all killed)). Details: 10 µM unless noted.
Description: Growth inhibition of the HL-60(TB) human tumor cell line is measured as a screen for anti-cancer activity. Cells are grown in 96 well plates and exposed to the test compound for 48 hours. Compounds are tested at a single concentration, which is 10^-5 M for most compounds. The reported endpoint is percent growth (GI% or GIPRCNT), where numbers from 0 - 100% represent growth inhibition, and numbers from -100% - 0 represent cell death. For example, a value of 40 represents 60% growth inhibition. A value of 0 means no net growth occurred over the course of the experiment. A value of -40 indicates 40% of cells at the beginning of the experiment died by the end of the experiment. A value of -100 means all cells are dead at the end of the experiment.
NCI-60 Human Tumor Cell Lines Screen was performed using the standard one-dose NCI protocol, which is described in more detail at https://dtp.cancer.gov/discovery_development/nci-60/default.htm.
Compounds with GIPRCNT values below 10 were considered active. Activity score was based on GIPRCNT using the following formula: […]
Score is 0 for GIPRCNT values of 100 or above, 50 for GIPRCNT values of 0, and 100 for GIPRCNT values of -100.

Row | SMILES | growth
1 | Oc1ccccc1C=NCCN=Cc1ccccc1O.[Fe] | 44.5% (inactive)
2 | O=C(CBr)OCCOC(=O)CBr | 42.4% (inactive)
3 | CC[C@H](C)[C@H]1O[C@]2(C=C[C@@H]1C)C[C@@H]1C[C@@H](C/C=C(\C)[C@@H](O[C@H]3C[C@H](OC)[C@@H](O[C@H]4C[C@H](OC)[C@@H](NC)[C@H](C)O4)[C@H](C)O3)[C@@H](C)/C=C/C=C3\CO[C@@H]4[C@H](O)C(C)=C[C@@H](C(=O)O1)[C@]34O)O2 | -59.8% (active)
4 | COC(=O)C1=CO[C@@H](C)[C@@H]2CN3CCc4c([nH]c5cc(OC)ccc45)[C@@H]3C[C@H]12 | 87.1% (inactive)
5 | Nc1c(Cl)c(Cl)nc(C(=O)O)c1Cl | 62.8% (inactive)
6 | CC[C@H](C)[C@H](NC(=O)[C@H]1CCCCN1C)C(=O)N(C)[C@H](C[C@@H](OC(C)=O)c1cccc(C(=O)N[C@@H](Cc2ccccc2)C[C@H](C)C(=O)OC)n1)C(C)C | -42.9% (active)
7 | Oc1cc(Cl)ccc1Oc1ccc(Cl)cc1Cl | -24.9% (active)
8 | N#CCCc1ccccc1 | 103% (inactive)
9 | CNC(=O)Oc1ccc(Cl)cc1SSc1cc(Cl)ccc1OC(=O)NC | 61.3% (inactive)
10 | CO/N=C1\CC[C@]2(C)[C@H]3CC[C@]4(C)C(=O)CC[C@H]4[C@@H]3C[C@@H]3SC(N)=N[C@@]32C1 | 91.9% (inactive)
11 | Oc1ccccc1C=NCCN=Cc1ccccc1O | 115% (inactive)
12 | C=C1C(=O)OC2CC3(C)OC3C3OC3C3=CC(OC3=O)C12 (stereo not given) | -17.4% (active) and 3.33% (active)
13 | O=S(=O)(O)c1ccc(Cl)cc1 | 89.1% (inactive)
14 | C=CC[PH+](c1ccccc1)c1ccccc1.C=CC[PH+](c1ccccc1)c1ccccc1.[Pt+2].[S-]c1ncccn1.[S-]c1ncccn1 | -5.51% (active)
15 | Cc1cc(N(CCCl)CCCl)ccc1C=Nc1ccc(-c2csc(-c3ccccc3)n2)cc1 | 49.1% (inactive)
16 | O=C(O)C(O)c1ccc(Cl)cc1 (stereo not given) | 101% (inactive)
17 | NC1CN2CCC1CC2 (stereo not given) | 84.9% (inactive)
18 | COc1ccc2c(c1)c(-c1nc(-c3cn(C)c4ncccc34)cs1)cn2CCCCN1CCOCC1 | 24.7% (inactive)
19 | CC(Oc1ccc(-c2ccccc2)cc1)C(=O)O (stereo not given) | 97.3% (inactive)
20 | CC(=O)c1cccc(S(=O)(=O)F)c1 | 103% (inactive)

Row | SMILES | growth
21 | Cc1cc(N(CCCl)CCCl)ccc1/C=N\NC(=O)c1cccnc1 | 60% (inactive)
22 | COc1cc(C2C3=C(CCCC3=O)N(CCO)c3cc4c(cc32)CCC4)cc(OC)c1OC (stereo not given) | 102% (inactive)
23 | O=[P+](O)c1cccnc1 | 107% (inactive)
24 | CCCCCCCCCCCCCCCC[N+](C)(C)Cc1ccccc1 | -28.8% (active) and -47.8% (active)
25 | Cc1ccc(NC(=O)c2cc3ccccc3cc2O)c(C)c1 | 54.3% (inactive)
26 | CCCCCCCCCCCCCCCCCCn1cc[n+](C)c1 | 3.76% (active) and 2.22% (active)
27 | C[C@]12CC[C@H]3[C@@H](CC=C4c5nc(N)sc5CC[C@@]43C)[C@@H]1CC[C@@H]2O | 87.8% (inactive)
28 | CC(=O)Cc1ccc2c(c1)OCO2 | 77.4% (inactive)
29 | Oc1cc(N2CC2)c(O)cc1N1CC1 | 16.1% (inactive)
30 | COC12CC3(C)C(C4=CC(=O)OC4)CCC3(O)C3CCC4=CC(=O)CCC4(CO1)C32 (stereo not given) | 123% (inactive)
31 | CC[C@H](C)[C@H](NC(=O)[C@H]1CCCCN1C)C(=O)N(C)[C@H](C(=O)NC12CC(C(=O)N[C@@H](Cc3ccccc3)C[C@H](C)C(=O)OC)(C1)C2)C(C)C | 114% (inactive)
32 | O=C1C=CC(=O)N1CO | -11.7% (active)
33 | CC[PH+](CC)CC.O=COC1OC([S-])C(OC=O)C(OC=O)C1OC=O.[Au+] (stereo not given) | -33.3% (active)
34 | O=c1c2ccccc2nc(-c2ccccc2Cl)n1-c1nnc(C(F)(F)F)s1 | 1.24% (active)
35 | CCCCOCCOP(=O)(OCCOCCCC)OCCOCCCC | 84.1% (inactive)
36 | O=S(=O)(F)c1cccc(Cl)c1C[P+](c1ccccc1)(c1ccccc1)c1ccccc1 | 98.9% (inactive)
37 | O=[N+]([O-])c1c(Cl)cc(Cl)c([N+](=O)[O-])c1Cl | 85.2% (inactive)
38 | CN1C2CCC1[C@@H](COC(=O)c1ccccc1)[C@@H](O)C2 (stereo not given in full) | 81.7% (inactive)
39 | COC(=O)CCP(CCC(=O)OC)c1ccccc1 | 98.5% (inactive)
40 | C=C[Se]CC(=O)/C=C/c1ccccc1 | 42.2% (inactive)
